The record followed here is PubChem BioAssay AID2314 (National Center for Advancing Translational Sciences (NCATS), 2010).

Structures are written as SMILES. Among all 300,000 compounds or so, about 37,000 (12%) were called active. What follows is part of a selection rich in actives, with near analogues and random picks from the rest. Values without a mark were called inactive. No stated cut-off is given here; in the data, active means max response mostly above about 13% (no sharp cut-off); inactive means mostly below about 14%.

A short description of this test: Cycloheximide Counterscreen for Small Molecule Inhibitors of Shiga Toxin. Further: read at 38.3 µM for the half of the compounds with a filed dose; 0% is about no effect. As to conditions: cell reporter, cycloheximide protein synthesis inhibition counterscreen; hits give high values. In general terms: A counterscreen serves to expose hits that act by an unwanted route or on another target.
On to `Cc1nonc1NC(=O)c1ccccc1Br`, for which the max response is 6.09%. To `Cc1cc(=O)oc2c3c(cc(OCC(=O)N[C@H](C(=O)O)c4ccccc4)c12)OC(C)(C)CC3` belongs -1.78%; to `NC1=NC[C@@H](Cc2ccc(O)cc2)N1CC1CCCCC1`, -4.36%. Regarding `CC(=O)Nc1ccc(S(=O)(=O)N2CCN(c3ccc([N+](=O)[O-])c(NCCN4CCOCC4)c3)CC2)cc1`, the max response was -3.02%. To `O=C(Nc1ccc(Br)c2cccnc12)c1ccc(Cn2cc([N+](=O)[O-])cn2)o1` belongs -3.97%; to `O=C(N/N=C/c1ccc(Cl)c(Cl)c1)c1ccc2nc[nH]c2c1`, 16.3% (active); to `N#CC(=C1SC=CS1)c1nc(-c2ccccc2)cs1`, 58.5% (active). To `O=C(CCCn1c(SCC(=O)c2ccc(F)cc2)nc2ccccc2c1=O)NCc1ccco1` belongs -0.158%; to `Cc1ccc(CNS(=O)(=O)c2ccc3c(c2)N(C)CCO3)cc1`, 13.9%; to `CC(=O)Nc1cccc(NC(=O)c2c(-c3ccccc3)noc2C)c1`, -1.94%.

Take `CCC1SC2=NCCN2C1(O)c1ccc(Cl)cc1` (stereo unspecified): the max response was -0.782%. With `O=C1Oc2ccccc2C(=O)/C1=C/c1ccccc1O`, the max response was 12.4%. To `CCOc1cccc(C(=O)Nc2cnn(Cc3ccccc3)c2)c1` belongs 8.38%; to `Cc1nc(N2CCC(C)CC2)c2c(C)c(C(=O)Nc3cc(F)ccc3C)sc2n1`, 4.36%. To `Cc1ccccc1NCC(=O)N/N=C\c1ccc([N+](=O)[O-])s1` belongs 25.2%; to `CC1CN(C(=O)CN2C(=O)NC(C)(c3ccccc3)C2=O)CC(C)O1` (stereo unspecified), -0.354%.

Take `CCOC(=O)Cc1csc(NC(=O)CSc2ccc(Br)cc2)n1`: the max response was -1.14%. To `CCc1nc2sc(C(=O)O)c(N)c2c2c1CCCC2` belongs -1.77%. To `Clc1ccc(C2=CSC3=Nc4cccc5cccc(c45)N23)cc1` belongs 11.3% (active). To `Cc1cc(NC(=O)CCN2CCN(Cc3ccccc3)CC2)ccc1Br` belongs -0.903%.

With `Cc1ccc(S(=O)(=O)/N=S(\C)C(C)C)cc1` (stereo unspecified), the max response is -5.61%. For the compound `O=C(Nc1cccnc1)c1ccc(Cl)c([N+](=O)[O-])c1`, the max response is 11.1%. To `Cc1cs/c(=N\N=C\c2ccc(O)cc2)n1Cc1ccco1` belongs 21.5% (active); to `Cc1ccc2oc(=O)c3cnn(CC(=O)N(Cc4ccco4)C4CCCCC4)c3c2c1`, -5.66%; to `CC(C)CC(CC(C)C)=NNC(=O)c1ccc(CSc2nncn2C)cc1`, -1.48%. Consider `COC(C[C@@H](O)[C@H](C)[C@H](O)COCc1ccccc1)OC`, for which the max response was 5.98%. To `COc1cc(C)c(C)cc1S(=O)(=O)N1CCCc2ccccc21` belongs 17.6% (active). As to `CCOC(=O)C1(CCOc2ccccc2)CCN(Cc2cc(OC)cc(OC)c2)CC1`, the max response was -1.48%. Regarding `Cc1csc(Nc2ccc(Cl)cc2)[n+]1-c1ccc(Cl)cc1`, the max response was 8.25%. To `COc1ccc(CNC(=O)C2CCN(C(=O)c3ccccc3)CC2)cc1` belongs 1.61%; to `O=C(Cc1cccs1)Nc1nnc(C2CC2)s1`, 8.46%; to `COc1ccc(CNC(=O)C2CC(c3ccc(C(F)(F)F)cc3)=NO2)cc1` (stereo unspecified), -0.982%. To `CC1CCCC(NC(=O)c2cccc(N3CCCC3=O)c2)C1C` (stereo unspecified) belongs 44.4% (active); to `Cc1nc(N2CCCCC2)sc1C=O`, -2.42%; to `Cc1ccccc1CN1CCN(C(=O)c2cccc(F)c2)CC1`, -3.46%. To `COc1cccc(C(=O)Nc2cccnc2)c1OC` belongs 2.63%; to `COC(=O)c1cccnc1NC(=S)NC(C)C`, 3.9%; to `CCOc1ccc(NC(=O)c2ccc(CSc3nnnn3C)cc2)cc1`, 20.2% (active). Consider `Cc1ccc(S(=O)(=O)/N=C(\CN2CCOCC2)N2CCOCC2)cc1`, for which the max response was -4.56%. To `CC(=O)NCCC(=O)Nc1nc(C)c(Cc2ccc3c(c2)OCO3)s1` belongs 11.6%. To `O=C(NCc1ccco1)c1nc(-c2ccccc2)n(-c2ccccc2)n1` belongs -1.99%.

In the case of `Cc1ccc(S(=O)(=O)/N=C(/Nc2ccccn2)c2ccc(Cl)cc2)cc1`, the max response is 18.6% (active). To `O=C(CSc1nnc2ccccn12)c1ccccc1` belongs 49.5% (active); to `O=C(CSc1ncn[nH]1)Nc1nc(-c2cccc([N+](=O)[O-])c2)cs1`, 2.28%; to `Cc1cccc(OCc2ccc(C(=O)Nc3ccc(F)cc3)cc2)c1`, -3.2%.

With `O=C(N/N=C/c1cc(Cl)cc([N+](=O)[O-])c1O)C(O)(c1ccccc1)c1ccccc1`, the max response is -1.36%. With `CN1CCC(CN)(N2CCN(c3ccccc3)CC2)CC1`, the max response was -3.21%. To `CC[C@]1(O)CC2CN(CCc3c([nH]c4ccccc34)[C@@](C(=O)OC)(c3cc4c(cc3OC)N(C=O)[C@H]3[C@@](O)(C(=O)OC)[C@H](OC(C)=O)[C@]5(CC)C=CCN6CC[C@]43[C@@H]65)C2)C1` (stereo partly specified) belongs -6.26%; to `O=C(N/N=C/c1ccc([N+](=O)[O-])cc1)C(=O)N1CCCC1`, -0.79%; to `COc1ccc(-n2ncc3c(N4CCCc5ccccc54)ncnc32)cc1`, 44.9% (active). To `COc1cc(OC)c2c(-c3cccc(-c4cccc(N)c4)c3)cc(=O)oc2c1` belongs -2.04%; to `CCOC(=O)c1sc(C)c2c1NC(C)(c1cccc3ccccc13)NC2=O` (stereo unspecified), 0.788%. To `COc1ccc(N2CCN(C3CCCCC3NS(=O)(=O)c3ccccc3)CC2)cc1` (stereo unspecified) belongs -5.98%; to `O=C(/C=C/c1ccc([N+](=O)[O-])o1)NNC(=O)c1ccc(F)cc1`, 71.2% (active); to `COc1cccc(-c2cc(=O)c3cc(NC(=O)c4ccc(C)cc4)ccc3[nH]2)c1`, -0.33%.

Regarding `Cc1nn(C(C)(C)C)c(OC(=O)CC(C)C)c1S(=O)(=O)c1ccccc1`, the max response was 9.13%. To `COc1ccc(Nc2oc(-c3ccccc3Cl)nc2C#N)cc1` belongs 9%. To `O=C1CN(Cc2ccccc2)S(=O)(=O)c2ccccc21` belongs -0.808%; to `COCCN1CCN(C(=O)c2cc(COc3ccc(F)cc3Cl)on2)CC1`, 20.2% (active); to `COc1ccc(OCCCC(=O)NCCc2ccccc2)cc1`, -2.28%. To `COc1ccc(/C=C2/C(=O)N(c3ccccc3)N=C2C)c(OC)c1` belongs -1.9%.
